# Measured values: PMC7862700, “An all-to-all approach to the identification of sequence-specific readers for epigenetic DNA modifications on cytosine”
# Tests used:
# Test in all cases: DAPPL (digital affinity profiling via proximity ligation, sequencing); 10 mM Tris-HCl pH 7.5, 50 mM NaCl, 1 mM DTT, 4% glycerol, room temperature, 30 min; GST-TFs on glutathione beads, 16-mer random dsDNA library, 0.1% formaldehyde crosslink after washing; high values mean tight binding
# [1] = molecular target: T1, FEV (Homo sapiens, UniProt Q99581 1-238); settings: protein: recombinant; tags: N-terminal GST; dsDNA, one strand shown
# T1 sequence: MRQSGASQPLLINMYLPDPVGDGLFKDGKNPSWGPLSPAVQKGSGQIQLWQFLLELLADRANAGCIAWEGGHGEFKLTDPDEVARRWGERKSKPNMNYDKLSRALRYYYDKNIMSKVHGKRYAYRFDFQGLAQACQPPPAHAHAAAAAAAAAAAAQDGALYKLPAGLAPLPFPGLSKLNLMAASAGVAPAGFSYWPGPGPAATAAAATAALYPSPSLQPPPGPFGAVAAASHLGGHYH
# Method in brief: (§1)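 Pools of DNA-barcoded human transcription factors, expressed in yeast as GST fusions on glutathione beads and combined with a tag-only sample, were incubated with 200 nmole of a 16-mer random double-stranded DNA library. Incubation took 30 min at room temperature in Tris/NaCl/DTT/glycerol buffer and was followed by washing, 0.1% formaldehyde crosslinking, proximity ligation (BsaI/T4 ligase, 1 h, 37 °C), PCR amplification and sequencing on an Illumina NextSeq500. Binding signal is the ratio of a hexamer's read frequency for a factor to its frequency for the tag-only sample.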
# [2] = molecular target: ETV5 (Homo sapiens, UniProt P41161 1-510); settings: protein: recombinant; tags: N-terminal GST; dsDNA, one strand shown
# Sequence of ETV5 (P41161 whole entry): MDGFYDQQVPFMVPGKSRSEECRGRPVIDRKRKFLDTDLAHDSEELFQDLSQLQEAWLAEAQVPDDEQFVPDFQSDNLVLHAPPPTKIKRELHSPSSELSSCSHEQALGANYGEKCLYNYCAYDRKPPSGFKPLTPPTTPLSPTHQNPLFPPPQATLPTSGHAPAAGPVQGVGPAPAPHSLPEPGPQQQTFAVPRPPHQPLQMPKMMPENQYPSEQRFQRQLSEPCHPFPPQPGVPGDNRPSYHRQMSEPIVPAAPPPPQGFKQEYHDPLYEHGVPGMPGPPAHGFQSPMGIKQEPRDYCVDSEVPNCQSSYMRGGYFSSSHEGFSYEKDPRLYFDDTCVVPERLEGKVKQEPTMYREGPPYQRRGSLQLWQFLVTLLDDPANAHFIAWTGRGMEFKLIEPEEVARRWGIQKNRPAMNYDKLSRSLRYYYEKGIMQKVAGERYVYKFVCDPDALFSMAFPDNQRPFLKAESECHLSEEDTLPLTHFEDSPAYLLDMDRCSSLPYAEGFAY
# Method in brief: as §1
# [3] = molecular target: HSF1 (Homo sapiens, UniProt Q00613 1-529); settings: protein: recombinant; tags: N-terminal GST; chain copies: 3; dsDNA, one strand shown
# Sequence of HSF1 (Q00613 whole entry): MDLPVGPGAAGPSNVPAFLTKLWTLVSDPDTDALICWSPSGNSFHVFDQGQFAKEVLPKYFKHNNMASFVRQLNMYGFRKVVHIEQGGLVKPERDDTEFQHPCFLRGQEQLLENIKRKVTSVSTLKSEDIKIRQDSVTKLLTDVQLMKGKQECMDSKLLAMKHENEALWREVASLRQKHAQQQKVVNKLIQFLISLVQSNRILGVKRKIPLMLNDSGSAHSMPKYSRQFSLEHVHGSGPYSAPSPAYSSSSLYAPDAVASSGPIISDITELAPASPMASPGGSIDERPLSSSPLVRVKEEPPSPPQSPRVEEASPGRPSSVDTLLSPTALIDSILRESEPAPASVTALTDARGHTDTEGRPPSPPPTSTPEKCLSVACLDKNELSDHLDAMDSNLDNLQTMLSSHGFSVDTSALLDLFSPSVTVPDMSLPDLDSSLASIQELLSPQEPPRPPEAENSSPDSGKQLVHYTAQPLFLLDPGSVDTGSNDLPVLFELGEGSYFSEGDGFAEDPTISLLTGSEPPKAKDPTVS
# Method in brief: as §1
# [4] = molecular target: T2, SPIC (Homo sapiens, UniProt Q8N5J4 1-248); settings: protein: recombinant; tags: N-terminal GST; dsDNA, one strand shown
# T2 sequence: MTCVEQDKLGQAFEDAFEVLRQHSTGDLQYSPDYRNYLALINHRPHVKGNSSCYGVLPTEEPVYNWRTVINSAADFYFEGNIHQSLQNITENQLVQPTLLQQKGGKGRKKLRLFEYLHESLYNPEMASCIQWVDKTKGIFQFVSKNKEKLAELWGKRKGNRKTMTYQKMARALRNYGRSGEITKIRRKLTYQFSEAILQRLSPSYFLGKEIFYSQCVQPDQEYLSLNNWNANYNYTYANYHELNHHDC
# Method in brief: as §1
# [5] = molecular target: ELF4 (Homo sapiens, UniProt Q99607 1-663); settings: protein: recombinant; tags: N-terminal GST; dsDNA, one strand shown
# Sequence of ELF4 (Q99607 whole entry): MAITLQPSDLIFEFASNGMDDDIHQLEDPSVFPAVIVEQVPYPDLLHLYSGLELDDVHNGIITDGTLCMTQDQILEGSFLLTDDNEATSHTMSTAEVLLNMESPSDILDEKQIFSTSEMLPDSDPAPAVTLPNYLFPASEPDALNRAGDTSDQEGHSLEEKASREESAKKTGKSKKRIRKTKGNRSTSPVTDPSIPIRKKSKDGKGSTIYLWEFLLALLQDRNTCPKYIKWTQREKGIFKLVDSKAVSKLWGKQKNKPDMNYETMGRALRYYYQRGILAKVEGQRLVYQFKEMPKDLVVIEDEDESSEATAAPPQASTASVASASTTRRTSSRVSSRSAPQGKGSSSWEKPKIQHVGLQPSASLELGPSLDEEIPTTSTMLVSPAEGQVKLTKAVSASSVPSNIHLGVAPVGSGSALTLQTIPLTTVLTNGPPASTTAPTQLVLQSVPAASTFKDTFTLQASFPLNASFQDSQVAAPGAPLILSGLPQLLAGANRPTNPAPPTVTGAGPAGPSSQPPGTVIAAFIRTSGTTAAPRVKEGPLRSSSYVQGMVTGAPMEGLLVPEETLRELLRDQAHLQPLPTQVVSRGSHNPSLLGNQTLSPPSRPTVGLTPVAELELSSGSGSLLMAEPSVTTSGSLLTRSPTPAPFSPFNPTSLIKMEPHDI
# Method in brief: as §1
# [6] = molecular target: T3, ELK4 (Homo sapiens, UniProt P28324-2 1-405); settings: protein: recombinant; tags: N-terminal GST; dsDNA, one strand shown
# T3 sequence: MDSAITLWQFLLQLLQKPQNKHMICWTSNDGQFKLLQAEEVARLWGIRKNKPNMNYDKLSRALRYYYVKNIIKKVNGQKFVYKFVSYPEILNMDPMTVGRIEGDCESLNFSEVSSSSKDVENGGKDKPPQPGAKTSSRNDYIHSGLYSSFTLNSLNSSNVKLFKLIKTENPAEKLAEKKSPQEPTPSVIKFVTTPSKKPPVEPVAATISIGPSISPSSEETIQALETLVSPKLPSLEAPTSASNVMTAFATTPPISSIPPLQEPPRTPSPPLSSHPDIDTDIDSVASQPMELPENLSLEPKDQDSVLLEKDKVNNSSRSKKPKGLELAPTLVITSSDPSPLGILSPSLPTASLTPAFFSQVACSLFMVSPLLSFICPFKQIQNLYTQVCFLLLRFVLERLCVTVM
# Method in brief: as §1
# [7] = molecular target: T4, ETV2 (Homo sapiens, UniProt O00321 1-342); settings: protein: recombinant; tags: N-terminal GST; dsDNA, one strand shown
# T4 sequence: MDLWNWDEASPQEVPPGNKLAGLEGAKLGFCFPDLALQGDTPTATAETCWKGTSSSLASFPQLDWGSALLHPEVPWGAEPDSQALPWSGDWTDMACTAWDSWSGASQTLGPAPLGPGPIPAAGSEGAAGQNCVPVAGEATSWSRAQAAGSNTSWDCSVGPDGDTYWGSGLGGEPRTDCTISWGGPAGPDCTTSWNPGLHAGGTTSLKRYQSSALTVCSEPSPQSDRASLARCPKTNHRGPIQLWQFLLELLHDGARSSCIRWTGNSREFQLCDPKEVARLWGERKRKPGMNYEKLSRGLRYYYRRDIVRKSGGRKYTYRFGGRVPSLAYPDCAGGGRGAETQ
# Method in brief: as §1
# [8] = molecular target: T5, ELF3 (Homo sapiens, UniProt P78545 1-371); settings: protein: recombinant; tags: N-terminal GST; dsDNA, one strand shown
# T5 sequence: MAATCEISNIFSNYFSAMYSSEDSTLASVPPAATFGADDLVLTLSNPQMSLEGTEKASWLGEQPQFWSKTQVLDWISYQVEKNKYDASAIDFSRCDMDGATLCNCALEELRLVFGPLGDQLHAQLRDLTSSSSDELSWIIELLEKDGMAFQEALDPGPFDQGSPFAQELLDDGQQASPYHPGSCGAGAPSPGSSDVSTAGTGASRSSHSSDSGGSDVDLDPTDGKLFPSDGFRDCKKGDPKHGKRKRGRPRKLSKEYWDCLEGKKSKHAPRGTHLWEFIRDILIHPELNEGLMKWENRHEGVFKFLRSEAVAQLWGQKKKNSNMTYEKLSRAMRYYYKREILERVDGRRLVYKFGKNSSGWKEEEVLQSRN
# Method in brief: as §1
# [9] = molecular target: CRX (Homo sapiens, UniProt O43186 1-299); settings: protein: recombinant; tags: N-terminal GST; dsDNA, one strand shown
# Sequence of CRX (O43186 whole entry): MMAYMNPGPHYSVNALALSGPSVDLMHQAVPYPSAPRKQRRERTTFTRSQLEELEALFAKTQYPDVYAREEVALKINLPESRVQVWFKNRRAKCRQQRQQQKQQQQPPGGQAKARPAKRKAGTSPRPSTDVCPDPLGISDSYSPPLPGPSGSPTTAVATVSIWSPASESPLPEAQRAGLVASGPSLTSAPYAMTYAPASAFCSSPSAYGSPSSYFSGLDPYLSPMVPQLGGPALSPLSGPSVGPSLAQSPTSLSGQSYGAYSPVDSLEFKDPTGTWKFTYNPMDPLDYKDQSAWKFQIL
# Method in brief: as §1
# [10] = molecular target: ETV1 (Homo sapiens, UniProt P50549 1-477); settings: protein: recombinant; tags: N-terminal GST; dsDNA, one strand shown
# Sequence of ETV1 (P50549 whole entry): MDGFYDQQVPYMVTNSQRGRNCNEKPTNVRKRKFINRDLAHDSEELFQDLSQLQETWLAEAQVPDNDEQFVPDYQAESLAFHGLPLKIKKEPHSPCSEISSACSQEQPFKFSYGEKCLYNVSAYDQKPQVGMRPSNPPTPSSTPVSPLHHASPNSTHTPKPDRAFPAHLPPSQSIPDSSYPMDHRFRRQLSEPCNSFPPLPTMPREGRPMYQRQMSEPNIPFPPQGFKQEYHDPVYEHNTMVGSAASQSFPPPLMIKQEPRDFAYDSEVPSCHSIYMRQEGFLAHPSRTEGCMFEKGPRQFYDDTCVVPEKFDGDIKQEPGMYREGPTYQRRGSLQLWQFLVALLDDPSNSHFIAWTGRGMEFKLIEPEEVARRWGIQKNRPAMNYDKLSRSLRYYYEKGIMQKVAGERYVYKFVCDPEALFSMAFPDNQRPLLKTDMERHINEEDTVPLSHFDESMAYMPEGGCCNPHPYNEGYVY
# Method in brief: as §1
# [11] = molecular target: T6, ERF (Homo sapiens, UniProt P50548 1-548); settings: protein: recombinant; tags: N-terminal GST; dsDNA, one strand shown
# T6 sequence: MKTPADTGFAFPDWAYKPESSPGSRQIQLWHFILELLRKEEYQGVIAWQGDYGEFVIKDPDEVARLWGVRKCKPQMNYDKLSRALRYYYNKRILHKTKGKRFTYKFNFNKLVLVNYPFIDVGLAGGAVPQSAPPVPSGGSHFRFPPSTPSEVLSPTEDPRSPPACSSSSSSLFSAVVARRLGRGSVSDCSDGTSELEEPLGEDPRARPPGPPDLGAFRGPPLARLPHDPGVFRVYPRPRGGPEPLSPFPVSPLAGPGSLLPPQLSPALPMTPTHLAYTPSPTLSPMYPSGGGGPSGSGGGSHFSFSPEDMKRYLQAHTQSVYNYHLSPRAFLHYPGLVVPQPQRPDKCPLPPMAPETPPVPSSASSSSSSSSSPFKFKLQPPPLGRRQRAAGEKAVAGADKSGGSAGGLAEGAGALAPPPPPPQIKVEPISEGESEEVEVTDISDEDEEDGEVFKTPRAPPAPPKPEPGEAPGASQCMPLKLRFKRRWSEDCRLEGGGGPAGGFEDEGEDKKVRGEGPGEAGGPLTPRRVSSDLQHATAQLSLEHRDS
# Method in brief: as §1
# [12] = molecular target: T7, ETV3L (Homo sapiens, UniProt Q6ZN32 1-361); settings: protein: recombinant; tags: N-terminal GST; dsDNA, one strand shown
# T7 sequence: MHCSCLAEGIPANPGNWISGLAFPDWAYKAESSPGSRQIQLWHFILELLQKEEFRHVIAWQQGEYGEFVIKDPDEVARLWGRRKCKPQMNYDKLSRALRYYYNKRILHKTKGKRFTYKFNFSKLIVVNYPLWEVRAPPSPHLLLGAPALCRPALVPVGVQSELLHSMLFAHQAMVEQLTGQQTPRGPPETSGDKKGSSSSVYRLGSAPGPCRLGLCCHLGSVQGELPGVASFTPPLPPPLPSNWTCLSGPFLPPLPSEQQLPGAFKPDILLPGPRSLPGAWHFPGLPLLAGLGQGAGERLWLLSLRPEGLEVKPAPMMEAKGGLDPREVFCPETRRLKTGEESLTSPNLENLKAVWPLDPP
# Method in brief: as §1
# [13] = molecular target: T8, ETS2 (Homo sapiens, UniProt P15036 1-469); settings: protein: recombinant; tags: N-terminal GST; dsDNA, one strand shown
# T8 sequence: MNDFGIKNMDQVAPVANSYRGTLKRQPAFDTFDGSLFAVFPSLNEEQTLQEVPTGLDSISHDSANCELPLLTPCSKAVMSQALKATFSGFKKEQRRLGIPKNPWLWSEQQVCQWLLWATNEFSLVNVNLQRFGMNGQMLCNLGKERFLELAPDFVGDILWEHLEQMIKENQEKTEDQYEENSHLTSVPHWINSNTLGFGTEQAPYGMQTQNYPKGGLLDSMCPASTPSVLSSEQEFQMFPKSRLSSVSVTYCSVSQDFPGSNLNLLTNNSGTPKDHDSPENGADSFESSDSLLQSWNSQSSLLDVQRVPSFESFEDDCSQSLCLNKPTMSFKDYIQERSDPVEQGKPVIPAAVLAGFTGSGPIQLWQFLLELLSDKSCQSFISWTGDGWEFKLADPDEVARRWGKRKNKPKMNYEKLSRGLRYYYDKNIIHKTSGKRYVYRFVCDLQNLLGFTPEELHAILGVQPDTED
# Method in brief: as §1
# [14] = molecular target: T9, SPDEF (Homo sapiens, UniProt O95238 1-335); settings: protein: recombinant; tags: N-terminal GST; dsDNA, one strand shown
# T9 sequence: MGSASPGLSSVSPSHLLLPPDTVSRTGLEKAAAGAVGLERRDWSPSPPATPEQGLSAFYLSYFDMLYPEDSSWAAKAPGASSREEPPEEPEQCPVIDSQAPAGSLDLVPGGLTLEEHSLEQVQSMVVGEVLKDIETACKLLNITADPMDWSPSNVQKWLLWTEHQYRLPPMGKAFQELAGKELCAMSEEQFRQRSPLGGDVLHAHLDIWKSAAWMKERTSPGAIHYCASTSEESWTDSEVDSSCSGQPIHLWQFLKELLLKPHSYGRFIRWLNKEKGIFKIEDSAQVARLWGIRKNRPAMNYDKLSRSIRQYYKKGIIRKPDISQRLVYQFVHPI
# Method in brief: as §1
# [15] = molecular target: T10, ETV7 (Homo sapiens, UniProt Q9Y603 1-341); settings: protein: recombinant; tags: N-terminal GST; dsDNA, one strand shown
# T10 sequence: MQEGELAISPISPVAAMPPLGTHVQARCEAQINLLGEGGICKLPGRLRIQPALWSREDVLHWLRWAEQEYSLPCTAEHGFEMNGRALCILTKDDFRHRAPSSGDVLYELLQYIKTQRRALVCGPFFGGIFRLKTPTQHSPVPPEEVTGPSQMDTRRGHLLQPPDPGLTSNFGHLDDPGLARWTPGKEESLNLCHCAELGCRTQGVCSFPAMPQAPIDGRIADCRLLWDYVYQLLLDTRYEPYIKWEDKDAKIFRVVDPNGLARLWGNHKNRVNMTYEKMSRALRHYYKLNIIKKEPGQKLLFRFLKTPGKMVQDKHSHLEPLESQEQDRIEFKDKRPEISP
# Method in brief: as §1
# [16] = molecular target: T11, ELF5 (Homo sapiens, UniProt Q9UKW6-2 1-255); settings: protein: recombinant; tags: N-terminal GST; dsDNA, one strand shown
# T11 sequence: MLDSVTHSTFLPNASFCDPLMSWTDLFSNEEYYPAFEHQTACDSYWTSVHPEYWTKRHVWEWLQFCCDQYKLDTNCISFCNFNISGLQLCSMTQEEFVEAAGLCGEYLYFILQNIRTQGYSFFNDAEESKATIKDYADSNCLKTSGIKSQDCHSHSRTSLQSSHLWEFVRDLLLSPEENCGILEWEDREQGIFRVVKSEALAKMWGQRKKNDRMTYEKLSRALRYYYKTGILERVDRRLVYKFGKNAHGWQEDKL
# Method in brief: as §1
# [17] = molecular target: T12, ETV3 (Homo sapiens, UniProt P41162-2 1-143); settings: protein: recombinant; tags: N-terminal GST; dsDNA, one strand shown
# T12 sequence: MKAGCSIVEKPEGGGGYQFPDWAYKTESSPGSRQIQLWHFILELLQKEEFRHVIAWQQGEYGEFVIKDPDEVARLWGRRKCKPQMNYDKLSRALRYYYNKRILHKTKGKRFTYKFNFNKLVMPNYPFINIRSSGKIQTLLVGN
# Method in brief: as §1
# [18] = molecular target: ETV6 (Homo sapiens, UniProt P41212 1-452); settings: protein: recombinant; tags: N-terminal GST; dsDNA, one strand shown
# Sequence of ETV6 (P41212 whole entry): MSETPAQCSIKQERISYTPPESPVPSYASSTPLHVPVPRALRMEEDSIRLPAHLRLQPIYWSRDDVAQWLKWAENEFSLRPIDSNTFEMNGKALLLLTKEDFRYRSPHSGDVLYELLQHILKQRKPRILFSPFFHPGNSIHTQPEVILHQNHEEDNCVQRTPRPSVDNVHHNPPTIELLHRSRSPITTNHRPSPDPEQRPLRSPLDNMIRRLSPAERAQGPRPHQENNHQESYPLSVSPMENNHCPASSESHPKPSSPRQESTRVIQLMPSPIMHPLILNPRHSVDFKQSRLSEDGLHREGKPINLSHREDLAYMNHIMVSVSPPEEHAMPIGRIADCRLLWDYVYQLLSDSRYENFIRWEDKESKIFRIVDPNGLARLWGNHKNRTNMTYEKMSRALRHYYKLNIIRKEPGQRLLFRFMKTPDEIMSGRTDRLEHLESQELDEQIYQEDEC
# Method in brief: as §1
sequence,measurement,setting,value
TATAGT,binding signal,[1],"1.03 fold enrichment (6-mer frequency, TF over GST control)"
same,binding signal,[2],"1.11 fold enrichment (6-mer frequency, TF over GST control)"
same,binding signal,[3],"1.07 fold enrichment (6-mer frequency, TF over GST control)"
same,binding signal,[4],"1.09 fold enrichment (6-mer frequency, TF over GST control)"
same,binding signal,[5],"1.03 fold enrichment (6-mer frequency, TF over GST control)"
same,binding signal,[6],"1.31 fold enrichment (6-mer frequency, TF over GST control)"
same,binding signal,[7],"1.12 fold enrichment (6-mer frequency, TF over GST control)"
same,binding signal,[8],"1.28 fold enrichment (6-mer frequency, TF over GST control)"
same,binding signal,[9],"1.34 fold enrichment (6-mer frequency, TF over GST control)"
same,binding signal,[10],"1.11 fold enrichment (6-mer frequency, TF over GST control)"
same,binding signal,[11],"1.16 fold enrichment (6-mer frequency, TF over GST control)"
same,binding signal,[12],"1.06 fold enrichment (6-mer frequency, TF over GST control)"
same,binding signal,[13],"1.02 fold enrichment (6-mer frequency, TF over GST control)"
same,binding signal,[14],"1.02 fold enrichment (6-mer frequency, TF over GST control)"
same,binding signal,[15],"1.2 fold enrichment (6-mer frequency, TF over GST control)"
same,binding signal,[16],"1.04 fold enrichment (6-mer frequency, TF over GST control)"
same,binding signal,[17],"1.06 fold enrichment (6-mer frequency, TF over GST control)"
same,binding signal,[18],"1.09 fold enrichment (6-mer frequency, TF over GST control)"
